Shown are actives, neighbours in structure and some others; about 3.6% of the full set was active somewhere.
Pf apPOL block: Pf-apPOL DNA polymerase inhibition; AID 1794808; 210,000 tested, 0.25% active; inhibition, % at 10 µM; Recombinant Pf-apPOL, molecular beacon fluorescence, 1.5 h
mHTT-CaM PPI inh: disrupts binding of mutant huntingtin to calmodulin; AlphaScreen His-mHTT/GST-CaM binding, luminescence; inhibition, % at 15 µM; 190,000 tested, 3.6% active; P42858; AID 1671202;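 also: 0% = both proteins with DMSO and 100% = one protein alone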
The depositor's hits bear a star; nt = not tested or not shown. Rule as the data show it: active = inhibition above about 50%; inactive = the rest.

SMILES	Pf apPOL block	mHTT-CaM PPI inh
Cc1noc(C)c1S(=O)(=O)N1CCC(C(C)C(=O)NCc2ccccc2F)CC1 (configuration not stated)	-1.7	-1.5
Cc1ccc(C(=O)N2CCC(COc3ccc(C(=O)NC(C)C)cc3)CC2)c(C)c1	-0.3	18.5
COc1ccccc1-c1cc(C(=O)N2CCCC2c2cc(C)no2)no1 (configuration not stated)	-0.4	-0.1
c1ccc(N=c2scc(-c3ccccc3)n2CCN2CCOCC2)cc1	1.5	26.0
CN(Cc1ccccc1)C(=O)c1cc2n(n1)C(C(F)(F)F)CC(c1ccccc1)N2 (configuration not stated)	23.3	53.0*
O=C1OCCN1C(=O)[C@H]1[C@H](c2ccccc2)C(c2cccc(Cl)c2)=NN1c1ccc(Br)cc1	3.0	-76.3
Cc1ccccc1NC(=O)c1ccc(-c2cccc(F)c2)nc1	8.3	-1.0
CC(C)CCn1c(N2CCCC(C(=O)N3CCCC3)C2)nc2ccccc21 (configuration not stated)	-5.8	54.7*
CCOc1cc(/C=C2\SC(=N)N(c3nccs3)C2=O)ccc1OCCN1CCOCC1	-3.2	51.0*
ClC(Cl)(Cl)CCCCn1nnc2ccccc21	-1.8	100.0*
COc1ccc(OC)c(NC(=O)CN(c2cc(C)ccc2OC)S(C)(=O)=O)c1	-5.1	15.5
O=C(CSc1nnc(-c2ccco2)c(-c2ccco2)n1)Nc1ccccc1[N+](=O)[O-]	-3.3	74.0*
CC(=O)Nc1ccc(NC(=O)c2c(I)cnn2C)cc1	-13.6	-1.8
Cc1nc(N2CCOCC2)nc(N2CCCC2)c1[N+](=O)[O-]	-10.4	-2.0
Cc1ccccc1OCC(=O)N1CC2CC(NC(=O)c3cccnc3)C1C2 (configuration not stated)	0.1	0.5
N#C/C(=C\c1cc(Cl)ccc1O)c1nc2ccccc2[nH]1	3.6	8.4
COc1ccccc1CNS(=O)(=O)c1ccc(F)c(C(=O)Nc2ccc(F)c(F)c2)c1	1.0	-1.0
Cc1ccc(C)n1-c1ccc(Cl)c(C(=O)NN)c1	9.4	36.4
CCOc1ccc(Nc2nc(C(=O)Nc3ccc(S(N)(=O)=O)cc3)cs2)cc1	-8.2	24.4
Cc1ccc(-n2c(SCC(=O)c3cccc([N+](=O)[O-])c3)nc3[nH]ncc3c2=O)cc1C	-5.3	45.0
COc1ccc(OC)c(C2=NOC(C(=O)NC3CCCCC3)C2)c1 (configuration not stated)	12.8	-5.7
COc1cc(NC(=O)C2CCCN(c3nnc4ccccn34)C2)cc(OC)c1OC (configuration not stated)	-4.2	0.2
Cc1ccc(NC(=O)c2cc3c(s2)CN(C(C)C)C3)cc1C	-0.4	-9.8
CCC(=O)Nc1nc2ccccc2n1Cc1ccc(Cl)cc1	-6.9	71.9*
CC(C)CC(=O)N1CCCC(c2ccnc(Nc3ccccc3)n2)C1 (configuration not stated)	-2.0	70.8*
SMILES	Pf apPOL block	mHTT-CaM PPI inh
O=[N+]([O-])c1cc(Br)c2nsnc2c1N1CCCCCC1	nt	51.4*
COc1ccc(CN([C@H](C)CO)S(=O)(=O)N(Cc2ccccc2)[C@H](CO)C(C)C)cc1	2.0	16.3
COc1ccccc1NC(=O)C1=C(C)Nc2nc3ccccc3n2C1c1cccc([N+](=O)[O-])c1 (configuration not stated)	-9.6	1.0
CC(=O)Nc1ccc2c(c1)C1C=CCC1C(c1ccc(Br)cc1)N2 (configuration not stated)	72.7*	86.2*
Cc1ccc2[nH]c3c(c2c1)CC(NC(=O)CC1C=CCC1)CC3 (configuration not stated)	5.5	96.8*
CCN(CCCNC(=O)Cc1cn(C)c2ccccc12)c1ccccc1	-2.5	53.0*
CCOC(=O)c1ccc(NC(=O)N2CCCC2c2c(C)noc2CC)cc1 (configuration not stated)	6.7	-3.1
Cc1ccc(Cl)cc1NC(=O)CN(C)S(=O)(=O)c1ccc2[nH]c3c(c2c1)CCCC3	-1.9	42.3
COc1ccc(C(CCN2CCCCC2)c2c(O)cc(OC)cc2OC)cc1 (configuration not stated)	-8.4	-1.0
COCCN1C(=O)CCc2cc(NS(=O)(=O)c3cccc(C)c3)ccc21	-1.4	7.3
COc1ccc(C(CCN2CCCC(C)C2)c2c(OC)cc(OC)c3c(-c4ccccc4)cc(=O)oc23)cc1 (configuration not stated)	-3.3	99.8*
O=C(Nc1ccccc1C(=O)O)c1ccc([N+](=O)[O-])cc1Cl	16.6	1.2
COc1ccccc1C(=O)Nc1ccc(N2CCCC2)cc1	0.1	61.0*
Cc1cc(-c2nc(-c3ccnn3S(=O)(=O)c3cccc(C(F)(F)F)c3)cs2)no1	2.8	nt
CCSC1=N/C(=C/c2ccc(N(CC)CC)cc2OC)C(=O)S1	-46.9	84.0*
Cc1ccccc1NC(=O)N1CCCC1c1ccccc1Cl (configuration not stated)	-4.1	-1.6
CC(=O)Oc1ccccc1C(=CC=C(c1ccccc1)c1ccccc1)N1CCOCC1	-2.1	nt
O=C1CCC(OCc2ccccc2)CCN1CC[C@@H](Sc1ccccc1)c1ccccc1 (some centres not stated)	1.6	79.7*
Oc1cccnc1N=Cc1cc(I)cc(I)c1O	-1.4	90.0*
O=C(CC1Sc2ccccc2NC1=O)NNC(=O)c1cc(C(F)(F)F)cc(C(F)(F)F)c1 (configuration not stated)	58.4*	nt
COCC(=O)N1CCOC(COc2cccc(C)c2)C1 (configuration not stated)	-1.8	-2.9
COc1ccc(NC(=O)CSc2nc3ccccc3o2)c([N+](=O)[O-])c1	-5.5	11.3
COc1cccc(-c2nc(C3CCN(C(=O)c4ccc(Cl)cc4)CC3)no2)c1	0.9	62.5*
N#CC1=C(N)Oc2cc(O)ccc2C1c1ccc(Cl)c(Cl)c1 (configuration not stated)	-5.9	100.1*
CC[C@@H]1C(c2cccc(Cl)c2)=NN(c2ccc(Br)cc2)[C@H]1C(=O)N1CCOC1=O	5.7	95.1*
SMILES	Pf apPOL block	mHTT-CaM PPI inh
O=C(Nc1ccccc1-c1nc2ccccc2[nH]1)c1ccccc1F	4.9	34.0
Nc1c(C(=O)NCc2ccccn2)nnn1-c1ccc2c(c1)OCCO2	-2.1	-3.0
Cc1ccc(-n2ncc3c2ncn2nc(-c4ccccc4)nc32)cc1	7.5	-7.0
O=C1N=C(c2ccccc2)S/C1=C/c1ccc2c(c1)OCO2	0.6	-3.0
OC(CNC1CCCC1)Cn1c2ccccc2c2ccccc21 (configuration not stated)	-2.1	6.4
O=C1CC(c2ccc(Cl)c(Cl)c2)CC(O)=C1C=NCCN1CCNCC1 (configuration not stated)	-2.9	59.0*
COc1ccc(CNC(=O)CN2CCN(C(=O)Nc3ccc(F)cc3)CC2=O)cc1	-5.1	-7.5
O=c1c2ccccc2ncn1-c1ccc(Cl)c(C(F)(F)F)c1	-3.1	0.0
CCCC(=O)N1CCCC(c2ccnc(-c3ccc(F)cc3)n2)C1 (configuration not stated)	-5.5	1.8
Nc1ccc(-c2nc3ccc(-c4ccc5nc(-c6ccc(N)cc6)[nH]c5c4)cc3[nH]2)cc1	-3.4	99.5*
CC(C)Cc1ccc(S(=O)(=O)N2CCC(Cc3nc4cccnc4n3C)C2)cc1 (configuration not stated)	-8.0	1.0
CCCN(CC1CC1)c1cc2c(c3c1ccn3C)C1CCC2C1 (configuration not stated)	-2.3	73.9*
Cc1ccccc1-n1nc2c(c1NC(=O)C13CC4CC(CC(C4)C1)C3)CSC2	-6.6	0.0
Cc1ccc(-c2nn(C)c(=O)c3ccccc23)cc1S(=O)(=O)NC(C)C	-0.8	5.0
NC(=O)C(C(N)=O)C1CCS(=O)(=O)C1 (configuration not stated)	nt	-6.3
CC(C)CC(C(=O)N1CCCCC1)N1C(=O)c2cc(Cl)c(Cl)cc2C1=O (configuration not stated)	-7.9	2.0
Cc1ccc(NC(=O)N2CC3CCCN3c3ccccc32)cc1F (configuration not stated)	0.8	90.2*

High-throughput results from PubChem BioAssay.
